This note sets out measurements from PubChem BioAssay (EPA / NIEHS).

Results filed as inconclusive are left out. Activity calls are given as the source filed them. How the source made its calls: active means hit-call score of the fitted dose curve at least 0.9, where 1 is the maximum; inconclusive means response in the unintended direction; inactive means score below 0.9.

In assay [1] the test system is zebrafish Androgen Receptor (AR), gene 100005148. Kind of assay: ATG_zfAR_XSP1: Attagene TRANS-FACTORIAL Multi-Species (XSP1) HepG2 Assay for zebrafish Androgen Receptor (AR) (AID 2283771). An outline of the steps:
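HepG2 cells were transiently transfected with a zebrafish AR-GAL4 reporter system and partially stimulated with 3 nM 6-alpha-fluorotestosterone. Reporter mRNA was measured after 24 h dosing by RT-PCR with capillary electrophoresis, and gain-of-signal was fitted relative to DMSO.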

The target in assay [2] is zebrafish Estrogen Receptor (ESR1), esr1 (gene 259252) (UniProt P57717). Kind of assay: ATG_zfER1_XSP1: Attagene TRANS-FACTORIAL Multi-Species (XSP1) HepG2 Assay for zebrafish Estrogen Receptor (ESR1) (AID 2283772). The procedure:
ATG_XSP1_multi-species_TRANS is a cell-based, multiplexed assay created by modifying the existing Attagene TRANS-FACTORIAL system to include a panel of nuclear receptors from some or all the following species: human (Homo sapiens), mouse (Mus musculus), frog (Xenopus laevis), zebrafish (Danio rerio), chicken (Gallus gallus), and turtle (Chrysemys picta). The ECOTOX-FACTORIAL format uses HepG2, a human liver cell line, with measurements taken at 24 hours after chemical dosing in a 24-well plate. Xsp1 included 3 nM 6-alpha-fluorotestosterone to partially stimulate the androgen receptor.ATG_zfER1_XSP1 is one of 29 assay components measured or calculated from the ATG_XSP1_multi-species_TRANS assay. It is designed to make measurements of mRNA induction, a form of inducible reporter, as detected with fluorescence intensity signals by Reverse transcription polymerase chain reaction (RT-PCR) and Capillary electrophoresis technology.The assay endpoint ATG_zfER1_XSP1 was analyzed in the positive analysis fitting direction relative to DMSO as the negative control and baseline of activity. […] Furthermore, this assay endpoint can be referred to as a primary readout, because this assay has produced multiple assay endpoints where this one serves a reporter gene function. […]

The test system of assay [3] is zebrafish Estrogen Receptor (ESR2B), gene 317733. As to the kind of experiment: ATG_zfER2b_XSP1: Attagene TRANS-FACTORIAL Multi-Species (XSP1) HepG2 Assay for zebrafish Estrogen Receptor (ESR2B) (AID 2283773). In short, it runs like this:
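Gain-of-signal endpoint relative to DMSO: reporter transcript levels quantified by RT-PCR and capillary electrophoresis after 24 h compound exposure of HepG2 cells expressing a zebrafish ER2b-Gal4 chimera.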

Assay [4] has as its system frog Estrogen Receptor (ESR2), gene 100174814. Kind of assay: ATG_frER2_XSP1: Attagene TRANS-FACTORIAL Multi-Species (XSP1) HepG2 Assay for frog Estrogen Receptor (ESR2) (AID 2283774). In short, it runs like this:
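Transactivation of an exogenous receptor-Gal4 fusion is tracked in transfected HepG2 cells via induced reporter transcript levels. After 24 h treatment, RT-PCR with capillary electrophoresis quantifies signal gain over DMSO.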

Assay [5] is described as follows: ACEA_AR_agonist_AUC_viability: ACEA Biosciences xCELLigence Real-Time Cell Analysis on Androgen Receptor Agonism for Viability (AID 2283775).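 On AC50: viability read 80 hours after compound addition.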 In short, it runs like this: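 Read-out is area under the impedance curve at 80 h post-dose in 22Rv1 cells, with DMSO as baseline and signal loss taken as reduced viability. Compounds ran in duplicate from 100 uM final.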

Assay [6] in a line: ACEA_AR_antagonist_AUC_viability: ACEA Biosciences xCELLigence Real-Time Cell Analysis on Androgen Receptor Antagonism for Viability (AID 2283776).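 Further: 22Rv1 human prostate cancer cells growing on impedance electrode plates; area under impedance growth curve at 80 h after dosing as viability; hits lower the growth signal relative to DMSO meaning cytotoxicity.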 An outline of the steps:
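Viability endpoint from label-free cell-index monitoring: 22Rv1 cultures treated with an eight-point 1:4 dilution series starting at 100 uM final, AUC at 80 h fitted against DMSO.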

Chain of zebrafish Estrogen Receptor (ESR1), esr1 (gene 259252) (P57717 whole entry, looked up): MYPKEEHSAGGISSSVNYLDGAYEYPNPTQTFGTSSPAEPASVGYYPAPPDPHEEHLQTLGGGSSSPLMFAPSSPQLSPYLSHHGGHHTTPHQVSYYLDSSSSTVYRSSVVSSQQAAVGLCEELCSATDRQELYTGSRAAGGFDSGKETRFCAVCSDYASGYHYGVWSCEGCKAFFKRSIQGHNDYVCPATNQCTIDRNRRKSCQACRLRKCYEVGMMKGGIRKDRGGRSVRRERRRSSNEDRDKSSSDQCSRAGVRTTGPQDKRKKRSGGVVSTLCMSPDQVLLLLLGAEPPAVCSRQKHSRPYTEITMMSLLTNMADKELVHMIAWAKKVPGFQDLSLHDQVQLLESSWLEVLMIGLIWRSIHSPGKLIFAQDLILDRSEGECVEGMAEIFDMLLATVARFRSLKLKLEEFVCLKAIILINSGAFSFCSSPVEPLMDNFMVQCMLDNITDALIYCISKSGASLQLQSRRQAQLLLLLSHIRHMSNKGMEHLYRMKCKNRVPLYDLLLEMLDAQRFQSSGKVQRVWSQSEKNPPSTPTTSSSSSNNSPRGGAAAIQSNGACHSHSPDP

Turning to `CCN(CC)CCOc1ccc(C(=C(Cl)c2ccccc2)c2ccccc2)cc1`, the compound was classed as inactive in assay [1], in assay [2], in assay [3] and in assay [4].

What is called AC50 is the concentration at which the activity in the assay is half-maximal. On to `CC(=O)O[C@]1(C(C)=O)CC[C@H]2[C@@H]3C=C(Cl)C4=CC(=O)[C@@H]5C[C@@H]5[C@]4(C)[C@H]3CC[C@@]21C`, for which the figures for the AC50 in assay [2], in assay [3] and in assay [4] were 35.6 µM (active), 13.1 µM (active) and 18 µM (active), respectively.

For the compound `C=CCCCCCCCCCCCC`, the compound was called inactive in assay [5] and in assay [6].

`CN(C)C(=O)NC1(c2ccccc2)CCN(CCC[C@]2(c3ccc(Cl)c(Cl)c3)CCCN(C(=O)c3ccccc3)C2)CC1`: the AC50 in assay [5] was 16.2 µM (active); in assay [6] it was 16.7 µM (active).

For the compound `CC(C)COC(=O)CCCCC(=O)OCC(C)C`, the compound was classed as inactive in assay [5] and in assay [6].

In the case of `O=C1NC(=O)C(c2ccccc2)(c2ccccc2)N1`, the figures for the AC50 in assay [5] and in assay [6] were 33.6 µM (active) and 28.7 µM (active), respectively.

Consider `c1ccc2occc2c1`, for which the compound was classed as inactive in assay [5] and in assay [6].

As for `CCC(C)N(C)C(=O)c1cc2ccccc2c(-c2ccccc2Cl)n1` (configuration not stated), the concentration at half-maximal activity (AC50) was 45.7 µM (active) in assay [5] and 40.9 µM (active) in assay [6].

In the case of `CCCCCCC(C=O)=Cc1ccccc1`, the figures for the AC50 in assay [5] and in assay [6] were 76.7 µM (active) and 78.5 µM (active), respectively.

For the compound `COc1ccc(OC(F)(F)F)cc1CN[C@H]1CCCN[C@H]1c1ccccc1`, the AC50 in assay [5] was 65.5 µM (active); in assay [6], 67 µM (active).

In the case of `CC1(C)C(=O)NC(=O)N1CO`, the result in assay [5] and in assay [6] was inactive.

In the case of `CCCC[C@H]1CN(CC2CCOCC2)C(=O)OC12CCN(C1(C)CCN(C(=O)c3c(C)ncnc3C)CC1)CC2`, the compound was called inactive in assay [5] and in assay [6].

Turning to `O=C1CCCCC1`, the compound was classed as inactive in assay [5] and in assay [6].

In the case of `NC1CCCCC1`, the call in assay [5] and in assay [6] was inactive.

As to `CC(N)=O`, the outcome in assay [5] and in assay [6] was inactive.

On to `CC(=O)S[C@H](C(=O)N[C@H]1Cc2ccccc2[C@H]2CCC[C@@H](C(=O)O)N2C1=O)C(C)C`, for which the compound was classed as inactive in assay [5] and in assay [6].

Take `CCc1cc(C2=C(C(=O)O)N(c3ccccc3C(F)(F)F)S(=O)(=O)c3ccccc32)cc2c1OCO2`: the compound was classed as inactive in assay [5]. Further, in assay [6], the AC50 was 25 µM (active).

On to `CC(C)OC(=O)C(C)(C)Oc1ccc(C(=O)c2ccc(Cl)cc2)cc1`, for which the AC50 was 35.4 µM (active) in assay [5] and 41.2 µM (active) in assay [6].

On to `O=C(O)CC(O)(CC(=O)O)C(=O)O`, for which the result in assay [5] and in assay [6] was inactive.

With `N[C@@H](Cc1c[nH]c2ccccc12)C(=O)O`, the compound was classed as inactive in assay [5]. The AC50 in assay [6] was 9.92 µM (active).

As for `O=C(NS(=O)(=O)/C=C/c1cccs1)c1ccc(F)cc1Br`, the AC50 was 3.38 µM (active) in assay [5] and 3.42 µM (active) in assay [6].

Turning to `CCCCCCCCCCCCCCCCO`, the compound was called inactive in assay [5] and in assay [6].

Consider `CC(C)(O)c1ccc(CNC(=O)c2cccnc2Oc2ccc(F)cc2)cc1`, for which the compound was called inactive in assay [5] and in assay [6].

Regarding `O=C(O)CN(CC(=O)O)CC(=O)O`, the outcome in assay [5] and in assay [6] was inactive.

Turning to `CN(C)C(=O)NC1(c2ccccc2)CCN(CC[C@@]2(c3ccc(F)c(F)c3)CN(C(=O)c3ccccc3)CCO2)CC1`, the AC50 in assay [5] is 47 µM (active). Also, in assay [6], the call was inactive.

As for `CCCCCCCC(=O)OC`, the AC50 in assay [5] is 13.9 µM (active). For the same compound, the compound was classed as inactive in assay [6].

As to `CO[C@@H]1COCC[C@@H]1N[C@@H]1CC[C@@](C(=O)N2CCc3ncc(C(F)(F)F)cc3C2)(C(C)C)C1`, the result in assay [5] and in assay [6] was inactive.

In the case of `OCC(CO)n1cnc(-c2ccc(F)cc2)c1-c1ccnc(Oc2ccccc2)n1`, the compound was called inactive in assay [5]. For the same compound, the AC50 in assay [6] is 21.1 µM (active).

Consider `Cc1cn([C@H]2C=C[C@@H](CO)O2)c(=O)[nH]c1=O`, for which, in assay [5], the call was inactive. Also, in assay [6], the AC50 is 19.7 µM (active).

Regarding `C#CC(O)C(CC)CCCC` (configuration not stated), the outcome in assay [5] and in assay [6] was inactive.

With `NC(=Nc1ccccc1)Nc1ccccc1`, the compound was called inactive in assay [5] and in assay [6].

`CC(C)c1cccc(C(C)C)c1`: the compound was classed as inactive in assay [6].

`O=NO`: the compound was classed as inactive in assay [6].

As for `CC(=O)OCC(COC(C)=O)OC(C)=O`, the compound was classed as inactive in assay [6].

With `CCCCCCCCCC[N+](C)(C)[O-]`, the compound was called inactive in assay [5] and in assay [6].

As to `CCCCc1nc2cccnc2n1Cc1ccc(-c2ccccc2-c2nnn[nH]2)cc1`, the AC50 in assay [5] and in assay [6] was 50 µM (active) each time.

`CSc1ccc(Oc2ccc(S(N)(=O)=O)cc2CN(C)C)cc1C`: the values for the AC50 in assay [5] and in assay [6] were 65.2 µM (active) and 50 µM (active), respectively.

As to `CCc1nc(N)nc(N)c1-c1ccc(Cl)cc1`, the AC50 in assay [5] and in assay [6] was 50 µM (active) in each case.

Regarding `Cn1cnc2c1c(=O)[nH]c(=O)n2C`, the compound was called inactive in assay [5] and in assay [6].

On to `CC(=O)CC(c1ccccc1)c1c(O)c2ccccc2oc1=O` (configuration not stated), for which the compound was called inactive in assay [5] and in assay [6].

On to `CCCCCCC(CCCCCCCCCCC(=O)OCC(COC(C)=O)OC(C)=O)OC(C)=O` (configuration not stated), for which the compound was classed as inactive in assay [5] and in assay [6].

In the case of `O=C(Oc1ccccc1)c1cccc(C(=O)Oc2ccccc2)c1`, the compound was classed as inactive in assay [6].

For the compound `COc1ccc(C(=O)Nc2nc3ccccc3c(NCc3ccccc3)c2C#N)cc1`, the values for the AC50 in assay [5] and in assay [6] were 24 µM (active) and 23.5 µM (active), respectively.

As for `CCCCOC(=O)CCCCC(=O)OCCCC`, the call in assay [5] and in assay [6] was inactive.
